# This is a sample that favours compounds with a hit; in the whole collection about 12% have one here.
# L3MBTL1 inh = blocks human L3MBTL1. AlphaScreen L3MBTL1–H3K9me1 peptide binding. Potency, µM (doses to about 57.1 µM), inactives show top-dose activity, negative = inhibition, actives largely listed as inhibitors. hit rate 0.66% among 230,000; also: % is scaled to controls: 0 for no effect and ±100 for the full control effect; nearly all actives have a fitted effect of over 60% in size
#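 L3MBTL1 (50 nM) pre-complexed 30 min with biotinylated H3(1-15)K9me1 peptide (75 nM), then compounds added for 30 min at room temperature; AlphaScreen streptavidin donor/nickel chelate acceptor beads (10 ug/mL final) read after 30 min dark incubation.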
# G9a block = blocks human histone lysine methyltransferase G9a; Q96KQ7; G9a H3K9 monomethylation, AlphaScreen, 2 h; Potency, µM (doses to about 102 µM), without a hit: top-dose activity, negative = inhibition, actives largely listed as inhibitors; hit rate 8.8% among 350,000; AID 504332; also: % is scaled to controls: 0 for no effect and ±100 for the full control effect; nearly all actives have a fitted effect of over 75% in size
#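 Compounds were preincubated with 20 nM G9a for 15 min, after which biotinylated H3K9 peptide (500 nM) and SAM (20 uM) started a 2 h room-temperature reaction. Monomethylated product was quantified by antibody-based AlphaScreen chemiluminescence.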
# BAZ2B block = blocks human BAZ2B. hit rate 4.4% among 360,000. AlphaScreen BAZ2B-H3K14Ac peptide displacement. AID 504333. Potency, µM (titrated, usually from 114 µM), without a hit: at the highest dose activity change, negative = inhibition, most hits filed as inhibitors. Q9UIF8; also: % is scaled to controls: 0 for no effect and ±100 for the full control effect; nearly all actives have a fitted effect of over 60% in size
#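 Complex of BAZ2B and biotin-H3K14Ac (50 nM apiece) forms over 30 min at RT, then faces library compounds up to 110 uM for another 30 min; AlphaScreen beads added, 20 min dark incubation, luminescence read.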
# Sfp PPTase inh = Sfp phosphopantetheinyl transferase inhibition. Q9F4F7. Biochemical Sfp PPTase activity, qHTS. Potency, µM, inactives show largest response in the series, negative = inhibition, usual class: inhibitors. hit rate 3.5% among 310,000. AID 1490;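 also: the enzyme is Sfp with the accession as filed and its product quenches rhodamine fluorescence; 0% = enzyme reaction without inhibitor and -100% = no enzyme wells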
#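 Fluorescence-quenching assay with 15 nM Sfp, 5 uM rhodamine-CoA and 12.5 uM BHQ-2-labelled ybbR peptide in pH 7.6 Hepes/MgCl2 buffer. Enzyme was pre-incubated with compound for 15 min at room temperature. Rate was taken from the 30-min fluorescence change (525/598 nm).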
# JMJD2A Tudor = inhibitors of human JMJD2A Tudor domain; AlphaScreen JMJD2A-Tudor / H3K4me3 peptide binding; hit rate 4.4% among 390,000; Potency, µM (doses to about 114 µM), inactives show at the top dose activity change, negative = inhibition, hits mostly inhibitors; O75164; also: % is scaled to controls: 0 for no effect and ±100 for the full control effect; nearly all actives have a fitted effect of over 50% in size
# Target sequence (O75164 whole entry, looked up, the tested form may be a part): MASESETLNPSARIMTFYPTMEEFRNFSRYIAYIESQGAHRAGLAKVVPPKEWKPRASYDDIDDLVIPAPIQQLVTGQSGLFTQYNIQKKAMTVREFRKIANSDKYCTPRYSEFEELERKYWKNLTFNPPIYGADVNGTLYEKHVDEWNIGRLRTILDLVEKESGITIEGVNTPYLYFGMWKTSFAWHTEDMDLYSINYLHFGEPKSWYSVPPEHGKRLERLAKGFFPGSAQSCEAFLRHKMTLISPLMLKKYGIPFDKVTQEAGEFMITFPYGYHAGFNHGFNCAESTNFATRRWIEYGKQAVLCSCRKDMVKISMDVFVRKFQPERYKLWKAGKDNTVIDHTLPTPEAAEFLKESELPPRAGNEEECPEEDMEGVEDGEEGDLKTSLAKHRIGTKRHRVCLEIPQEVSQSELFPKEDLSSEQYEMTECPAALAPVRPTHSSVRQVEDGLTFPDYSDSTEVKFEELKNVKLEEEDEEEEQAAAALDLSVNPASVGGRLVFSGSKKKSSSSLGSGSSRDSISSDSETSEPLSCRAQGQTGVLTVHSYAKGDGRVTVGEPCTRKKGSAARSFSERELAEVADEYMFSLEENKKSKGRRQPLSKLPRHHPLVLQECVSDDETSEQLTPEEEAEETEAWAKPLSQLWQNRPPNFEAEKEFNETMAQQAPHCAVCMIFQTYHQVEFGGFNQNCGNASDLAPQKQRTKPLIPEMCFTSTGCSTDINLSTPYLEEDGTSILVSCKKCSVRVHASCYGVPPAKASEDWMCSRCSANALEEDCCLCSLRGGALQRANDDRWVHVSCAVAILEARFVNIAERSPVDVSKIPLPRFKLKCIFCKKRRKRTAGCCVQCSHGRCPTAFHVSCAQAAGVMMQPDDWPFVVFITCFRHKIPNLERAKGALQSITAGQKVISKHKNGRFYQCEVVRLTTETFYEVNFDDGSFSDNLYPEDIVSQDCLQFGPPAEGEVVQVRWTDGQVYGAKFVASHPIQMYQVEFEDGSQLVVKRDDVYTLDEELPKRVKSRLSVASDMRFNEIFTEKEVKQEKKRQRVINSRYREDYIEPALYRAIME
# HP1b chromo inh = inhibitors of HP1-beta chromodomain binding to methylated histone tails. AlphaScreen HP1-beta / biotin-H3K9me3 peptide binding. Potency, µM (series often up to 114 µM), for inactives: top-dose activity change, negative = inhibition, hits mostly inhibitors. hit rate 0.56% among 390,000; also: nearly all actives have a fitted effect of over 70% in size
#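 HP1-beta protein (50 nM final) preincubated 30 min at room temperature with biotinylated H3(1-18)K9me3 peptide (50 nM) in PBS pH 7.4, 0.01% Tween-20, then compound added for 30 min. AlphaScreen streptavidin donor/nickel chelate acceptor beads (10 ug/mL final), 30 min dark, luminescence read.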
# The depositor's hits bear a star; ? = inconclusive; · = not tested or not shown; [ ] = remark or other dose. Calls follow the shape of the dose curve; as a rule, active = well fitted curve in the direction sought with a large enough effect; inconclusive = small, poorly fitted or top-dose-only effect, or another doubt; inactive = no such curve, though single readings can be large; an effect the other way counts as inactive or inconclusive. Potency is read from the fitted curve at half-maximal effect.
SMILES,L3MBTL1 inh,G9a block,BAZ2B block,Sfp PPTase inh,JMJD2A Tudor,HP1b chromo inh
CN(C)c1ccc(NC(=O)CN2C(=O)CC(c3ccccc3)=Nc3ccccc32)cc1,-5%,2µM*,-5%,5%,-11%,7%
N#CC1=C(N)N(c2cccc(Cl)c2)C2=C(C(=O)CCC2)C1c1cc(CN2CCOCC2)cs1 (stereo not given),·,-22%[59 µM],-36%,·,-10%,4%
O=C(Nc1ccc(-c2nc3ncccc3o2)cc1)c1ccco1,-15%,-36%[12.7 µM],-4%,19%,35µM*,-13%
Cc1cc(NS(=O)(=O)c2ccc3c(c2)CCC(=O)N3)ccc1Cl,·,·,·,·,-25%,·
Cc1cccc(C(=O)N/C(=C/c2ccco2)C(=O)N2CCCCCC2)c1,·,40µM*,-36%,50µM*,-23%,-4%
COc1ccc(N2CCN(C(=O)CN(c3cccc(Br)c3)S(C)(=O)=O)CC2)cc1,·,-33%[2.33 µM],?,2%,?,-20%
CCOC(=O)C1CCc2sc(N)c(C#N)c21 (stereo not given),-2%[11.4 µM],15%[59 µM],15%,50µM*,-22%,-5%
CCN(C(=O)c1cn(CC)c(=O)c2cc(OC)c(OC)cc12)c1ccccc1F,·,5%[59 µM],2%,·,-2%,8%
Cc1cccc(N2CCN(C(=O)CCCn3c(=O)[nH]c4ccsc4c3=O)CC2)c1C,·,9%[59 µM],0%,·,-8%,29%
CC(=O)Oc1ccc2c(c1)CCC1C2CC[C@]2(C)C(OC(C)=O)CCC12 (stereo not given in full),·,-29%[2.33 µM],·,-28%,·,·
CCOC(=O)c1c(C)[nH]c(C)c1C(=O)COC(=O)c1cc2ccccc2cc1OC,-11%,0%[59 µM],-35%,3%,?,-35%
CN(C)c1ccc(CNC(=O)CN2CCSc3ccc(S(=O)(=O)N(C)C)cc32)cc1,·,7.9µM*,40µM*,·,45µM*,-16%[57 µM]
COC1=CC(=O)C(O)=C/C1=C\C=C\c1ccccc1,·,·,·,11µM*,·,·
Cc1cccc(NC(=O)CN(CC2CCCO2)C(=O)c2cc(S(=O)(=O)N(C)C)ccc2F)c1C (stereo not given),-3%,·,·,·,-4%,14%
O=C1CN(c2nc(-c3cccnc3)nc3scc(-c4ccccc4)c23)CCN1,-1%,40µM*,-29%,-10%,1%,36%
CC(C)OC(=O)[C@@H]1CC[C@H](C)[C@@H](CCC[C@@H]2CC=C[C@H](CC#N)O2)O1,·,·,·,-1%,·,·
O=C(/C=C/c1cccs1)N1CCN(c2ccc(O)cc2)CC1,·,7.9µM*,-37%,45µM*,?,?
Cn1cnnc1SCc1ccc(C(=O)N/N=C(/CCC(=O)O)c2ccc(C(C)(C)C)cc2)cc1,·,·,·,·,-1%,26%
O=[N+]([O-])c1ccc(Cl)c(S(=O)(=O)Nc2cccc(-c3ccc(N4CCCC4)nn3)c2)c1,-21%,40µM*,?,·,-34%,1%
COC(=O)c1cc2oc3ccccc3c2n1Cc1ccccn1,·,-34%,-8%,40µM*,1%,29%
CCCCCn1c(-c2ccco2)nc2nc3ccccc3nc21,?,-4%[59 µM],1%,?,5%,44%
N#CCCN1CCN(CCC#N)C1=S,·,·,·,·,5%,29%
COc1ccc(-c2nnc(SCC(=O)Oc3cc(C)ccc3C)o2)cc1,·,-6%[59 µM],-1%,·,-19%,27%
CCOC(=O)C1OC1C(=O)N[C@@H](CC(C)C)C(=O)NCCC(C)C (stereo not given in full),·,·,·,-1%,·,·
COc1ccc(C2C(C(=O)c3ccco3)=C(O)C(=O)N2CC2CCCO2)cc1OC (stereo not given),·,50µM*,-36%,-1%,-31%,-28%
COc1c(O)c(O)c2cc(OC)c3c(OC)cc(=O)c4c5c(=O)c(OC)c(C(C)=O)c6c5c(c1CC=6C)c2c34,·,·,·,-9%,·,·
